Test results published in PubChem BioAssay.
Inconclusive results are not listed. Active and inactive are the calls of the source.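 How the source made its calls, unless noted: active means inhibition above the screen-wide mean plus 3 SD, about 51%; inactive means the rest.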

Key:
[1] = rapamycin-like changes in RPL19A-GFP expression – cell-based, S. cerevisiae, multiplex flow cytometry, primary screen (AID 1862; in the data active means percent of DMSO control GFP below about 86%;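 further: lower values mimic rapamycin by blocking the RPL19A rise seen in DMSO cells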); details: S. cerevisiae RPL19A-GFP strain, flow cytometry fluorescence, 3 h; at 10 µM; stronger effect = lower value
[2] = TOR pathway GLN3 branch reporter MEP2-GFP changes – S. cerevisiae, multiplex flow cytometry, primary screen (AID 1867;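 active means GFP response, as percent of the DMSO control, above the screen-wide mean plus 3 SD, about 139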;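 further: median GFP channel fluorescence of barcode-gated MEP2-GFP cells measured by flow cytometry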); details: S. cerevisiae MEP2-GFP strain, 3 h, at 10 µM, stronger effect = higher value, 100% means same as DMSO wells
[3] = TOR pathway RTG branch CIT2 reporter changes – S. cerevisiae, GFP fusion, multiplex flow cytometry, primary screen (AID 1870;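 active means percent response above a set limit, the screen-wide mean plus 3 SD, cut at about 130% in these data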;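 further: barcoded CIT2-GFP strain pooled with four other GFP strains with rapamycin as positive control; median GFP fluorescence per well over plate mean of DMSO wells so 100% = DMSO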); details: S. cerevisiae CIT2-GFP expression, 3 h, at 10 µM, stronger effect = higher value
[4] = TOR pathway LAP4-GFP level changes – S. cerevisiae, multiplex flow cytometry, primary screen (AID 1873;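 active means GFP signal, as percent of the solvent control, above the screen mean plus 3 SD, about 149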); details: S. cerevisiae LAP4-GFP expression, 3 h, at 10 µM, stronger effect = higher value
[5] = yeast AGP1-GFP level changes, GLN3 branch – cell-based, multiplex flow cytometry, S. cerevisiae, primary screen (AID 1887;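 active means GFP signal above the screen-wide mean plus 3 SD, that is over about 124.5% of the solvent control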;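 further: AGP1-GFP fusion strain of S. cerevisiae within a five-strain barcoded multiplex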); details: 3 h, at 10 µM, stronger effect = higher value
[6] = reduced mouse 2C T cell binding to pMHC/ICAM-1 vesicles – MLPCN validation set, flow cytometry, LFA-1/ICAM-1 modulator project, pilot screen (AID 2523;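 active means response below a set limit, under 55% cells CD8-positive and vesicle-bound, and CD8 cells' 90th-percentile brightness under 279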;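 on vesicle binding response: mean PE anti-B7-1 fluorescence of CD8+ cells relative to row control; 100% = QL9-loaded vesicles with DMSO vehicle in the same plate row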); details: 2C mouse CD8+ T cells, at 7 µM, stronger effect = lower value; double positive events: measured here: CD8+/vesicle+ event percentage
[7] = target: Integrin beta-1 (Homo sapiens) + Integrin alpha-4 (Homo sapiens) (UniProt P13612+P05556); assay: alpha4beta1 integrin LIBS antibody binding reduction – U937 cells, HUTS-21 mAb, flow cytometry, validation set, VLA-4 allosteric modulator project, pilot screen (AID 2674;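 active means inhibition above 50%, about 3 SD of the validation set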;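 further: antibody binding induced by the VLA-4 ligand LDV present at three times its Kd; 0% = LDV ligand with antibody and no compound and 100% = antibody without LDV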); details: HUTS-21 LIBS mAb binding, at 6.7 µM, stronger effect = higher value, binding induced by LDV ligand
[8] = calorie-restriction mimetic ROS inhibitors, yeast – validation compound set, pilot screen (AID 2706;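 active means superoxide response below 65% of plate, a cut near 3 SD across the whole screen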;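 further: yeast exposed to compound for one week at 30 degrees C before staining; 100% = mean of all compound wells on the same plate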); details: S. cerevisiae aging, superoxide DHE fluorescence; at 10 µM; stronger effect = lower value
[9] = target: Beta-adrenergic receptor kinase 1 (Homo sapiens) (UniProt P25098); assay: GRK2 binders displacing RNA aptamer, biochemical, validation, human GRK2, bead flow cytometry (AID 488806;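 active means aptamer binding inhibition above 30%, about 3 SD of noise from non-fluorescent compounds; inactive means inhibition at or below 30%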); details: bead-bound GRK2, FAM-aptamer displacement, at 10 µM, stronger effect = higher value
[10] = target: Beta-2 adrenergic receptor (Homo sapiens) (UniProt P07550); assay: agonist-induced loss of surface beta2AR – cell-based, FAP fluorogen, flow cytometry, validation set, pilot screen (AID 504459;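 active means percent response above 42, roughly 3 SD of non-fluorescent test compounds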;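 further: agonist-driven loss of surface beta2AR via internalization measured by FAP dye flow cytometry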); details: Am2.2-beta2AR cells, at 10 µM, stronger effect = higher value
[11] = target: AP-2 complex subunit beta (Homo sapiens) (UniProt P63010); assay: beta-arrestin/AP2 interaction blockers – biochemical, validation set, GST-AP2 beads, flow cytometry, pilot screen (AID 504541;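 active means inhibition above 54%, about 3 SD of non-fluorescent compounds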;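 further: AP2 carries R879A mutation and is captured from E. coli lysate; bead-bound FITC arrestin peptide fluorescence measuring arrestin peptide binding to AP2; 0% = DMSO wells and 100% = excess unlabeled arrestin peptide control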); details: FITC arrestin peptide, at 10 µM, stronger effect = higher value, AP2 beta2 appendage fragment, R879A mutant
[12] = cytosolic pH regulators acting via V-ATPase – S. cerevisiae, pHLuorin, HTS validation (AID 504600; in the data active means response above about 15%;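 further: plate controls were DMSO for no effect and reference compound for full effect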); details: V-ATPase proton transport, at 10 µM, stronger effect = higher value
[13] = tested on: anti-desmoglein-3 scFv antibody binding to human DSG3; assay: blockers of pathogenic pemphigus antibody–desmoglein-3 binding – biochemical, validation compound set, bead-based, flow cytometry, pilot screen (AID 588368;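 active means binding below the plate cutoff, the plate median minus 3 SD, with a reading above zero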;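 further: signal is the median channel fluorescence of bead-bound GFP antibody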); details: Protein G beads, DSG3-Fc, scFv-GFP binding, at 10 µM, stronger effect = lower value
[14] = Nile Red efflux blockade in pump-expressing yeast – validation compound set, multiplex, phenotypic, pilot screen (AID 588506;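 active means efflux inhibition above 0.42, the validation set average plus 4 SD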;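 further: Nile Red retained in cells so higher fluorescence means more efflux inhibition; 0 = negative control wells and 1 = enniatin B 25 µM full block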); details: S. cerevisiae pump-expressing triplex, Nile Red efflux flow cytometry; at 10 µM; stronger effect = higher value; the pumps come from Candida albicans
[15] = target: ATP-binding cassette sub-family B member 6 (Homo sapiens) (UniProt Q9NP58); assay: blockers of ABCB6-driven porphyrin uptake – K562-ABCB6 cells, flow cytometry, validation set, pilot screen (AID 588550); details: K562-ABCB6 porphyrin accumulation, 1 h, at 10 µM, stronger effect = higher value;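 further: 0% = DMSO wells and 100% = benzethonium chloride 70 µM positive control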
[16] = AML differentiation inducers, ER-HoxA9 marrow cells – cell-based, GFP/MAC1 double positive, flow cytometry, validation set, primary screen (AID 588685;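 active means differentiation response of at least 50%, scaled between solvent and reference control, from cells with both markers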;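 further: compound exposure lasts four days before antibody staining and flow analysis; 0% = DMSO wells and 100% = 5 µM fulvestrant positive control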); details: stronger effect = higher value, normalized: vehicle 0, fulvestrant 100

Chain of ATP-binding cassette sub-family B member 6 (Homo sapiens) (Q9NP58 whole entry, looked up): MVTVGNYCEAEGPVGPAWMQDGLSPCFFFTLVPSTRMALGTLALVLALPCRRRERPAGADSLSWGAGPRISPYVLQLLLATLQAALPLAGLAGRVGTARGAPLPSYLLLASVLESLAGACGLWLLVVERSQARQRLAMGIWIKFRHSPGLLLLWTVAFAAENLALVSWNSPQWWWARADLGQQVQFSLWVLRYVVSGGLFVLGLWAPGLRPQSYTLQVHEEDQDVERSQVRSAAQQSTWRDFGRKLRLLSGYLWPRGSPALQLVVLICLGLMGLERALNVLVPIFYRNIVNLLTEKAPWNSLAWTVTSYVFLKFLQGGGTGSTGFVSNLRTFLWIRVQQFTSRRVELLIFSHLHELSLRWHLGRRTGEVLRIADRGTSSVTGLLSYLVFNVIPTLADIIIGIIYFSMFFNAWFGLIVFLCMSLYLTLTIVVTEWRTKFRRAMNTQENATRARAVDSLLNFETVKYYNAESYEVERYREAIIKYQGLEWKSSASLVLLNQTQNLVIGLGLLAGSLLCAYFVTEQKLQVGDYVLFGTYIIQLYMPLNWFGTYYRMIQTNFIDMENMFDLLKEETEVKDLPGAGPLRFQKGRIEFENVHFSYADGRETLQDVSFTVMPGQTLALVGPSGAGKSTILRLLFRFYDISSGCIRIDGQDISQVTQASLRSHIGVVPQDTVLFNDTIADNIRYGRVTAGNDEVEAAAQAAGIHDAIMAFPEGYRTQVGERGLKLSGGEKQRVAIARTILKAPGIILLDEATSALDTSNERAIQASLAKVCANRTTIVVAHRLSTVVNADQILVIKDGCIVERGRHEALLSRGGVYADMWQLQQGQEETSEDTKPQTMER
Chain of Beta-2 adrenergic receptor (Homo sapiens) (P07550 whole entry, looked up): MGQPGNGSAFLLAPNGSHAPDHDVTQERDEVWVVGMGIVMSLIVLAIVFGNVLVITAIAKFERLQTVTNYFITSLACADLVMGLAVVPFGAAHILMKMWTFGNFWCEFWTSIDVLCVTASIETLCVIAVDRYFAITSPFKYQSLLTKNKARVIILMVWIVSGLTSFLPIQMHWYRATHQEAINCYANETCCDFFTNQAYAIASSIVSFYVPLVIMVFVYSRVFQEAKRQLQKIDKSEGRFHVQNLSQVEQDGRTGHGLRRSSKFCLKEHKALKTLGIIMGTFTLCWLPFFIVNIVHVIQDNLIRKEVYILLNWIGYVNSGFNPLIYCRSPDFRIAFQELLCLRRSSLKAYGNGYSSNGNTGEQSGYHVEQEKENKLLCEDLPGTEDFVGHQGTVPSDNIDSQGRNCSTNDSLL
Chain of AP-2 complex subunit beta (Homo sapiens) (P63010 whole entry, looked up, the tested form may be a part, one chain of several): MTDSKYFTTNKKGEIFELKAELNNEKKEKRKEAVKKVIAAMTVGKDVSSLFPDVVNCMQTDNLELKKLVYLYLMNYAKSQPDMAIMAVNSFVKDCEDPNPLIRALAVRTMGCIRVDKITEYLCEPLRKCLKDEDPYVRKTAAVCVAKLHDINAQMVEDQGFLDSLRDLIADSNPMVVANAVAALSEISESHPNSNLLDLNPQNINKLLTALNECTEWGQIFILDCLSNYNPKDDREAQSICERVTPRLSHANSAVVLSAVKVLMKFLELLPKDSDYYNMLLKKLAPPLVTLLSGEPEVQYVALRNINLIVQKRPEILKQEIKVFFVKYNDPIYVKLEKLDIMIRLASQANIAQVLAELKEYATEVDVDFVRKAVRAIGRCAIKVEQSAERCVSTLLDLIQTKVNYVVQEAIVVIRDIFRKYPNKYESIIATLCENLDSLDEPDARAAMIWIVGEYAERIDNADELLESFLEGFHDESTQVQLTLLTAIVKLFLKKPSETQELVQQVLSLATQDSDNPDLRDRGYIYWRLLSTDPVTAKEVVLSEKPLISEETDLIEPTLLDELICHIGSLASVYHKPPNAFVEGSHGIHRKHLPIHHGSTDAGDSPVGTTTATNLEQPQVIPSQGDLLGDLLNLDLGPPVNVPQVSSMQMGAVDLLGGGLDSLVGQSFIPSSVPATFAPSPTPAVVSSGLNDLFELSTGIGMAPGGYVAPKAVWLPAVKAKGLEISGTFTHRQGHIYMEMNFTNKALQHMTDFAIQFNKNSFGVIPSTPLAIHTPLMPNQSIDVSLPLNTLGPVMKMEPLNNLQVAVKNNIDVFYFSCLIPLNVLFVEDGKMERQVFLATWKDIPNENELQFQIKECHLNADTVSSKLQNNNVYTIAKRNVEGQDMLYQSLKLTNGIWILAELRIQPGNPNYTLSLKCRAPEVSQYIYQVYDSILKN
Chain of Integrin beta-1 (Homo sapiens) + Integrin alpha-4 (Homo sapiens) (P05556 whole entry, looked up): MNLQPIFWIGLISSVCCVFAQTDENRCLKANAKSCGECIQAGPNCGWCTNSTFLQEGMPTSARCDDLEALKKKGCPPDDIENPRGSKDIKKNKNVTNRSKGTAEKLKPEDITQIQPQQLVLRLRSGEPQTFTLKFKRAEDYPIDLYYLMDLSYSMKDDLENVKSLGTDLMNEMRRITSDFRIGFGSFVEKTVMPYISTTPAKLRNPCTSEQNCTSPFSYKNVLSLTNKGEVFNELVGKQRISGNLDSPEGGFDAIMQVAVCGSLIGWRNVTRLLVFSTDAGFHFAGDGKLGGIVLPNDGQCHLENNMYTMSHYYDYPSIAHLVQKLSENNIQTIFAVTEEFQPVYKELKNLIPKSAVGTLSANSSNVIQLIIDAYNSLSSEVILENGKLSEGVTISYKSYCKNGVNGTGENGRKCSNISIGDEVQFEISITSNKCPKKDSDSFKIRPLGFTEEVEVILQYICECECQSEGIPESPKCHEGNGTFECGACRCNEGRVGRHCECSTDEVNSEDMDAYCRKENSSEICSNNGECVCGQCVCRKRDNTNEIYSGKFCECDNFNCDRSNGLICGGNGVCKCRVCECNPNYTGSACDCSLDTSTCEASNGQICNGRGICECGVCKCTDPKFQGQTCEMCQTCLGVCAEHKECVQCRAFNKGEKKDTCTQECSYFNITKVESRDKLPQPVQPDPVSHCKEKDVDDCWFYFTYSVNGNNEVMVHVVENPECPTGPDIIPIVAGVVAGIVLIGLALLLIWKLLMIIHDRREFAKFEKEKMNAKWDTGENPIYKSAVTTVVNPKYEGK
Chain of Integrin beta-1 (Homo sapiens) + Integrin alpha-4 (Homo sapiens) (P13612 whole entry, looked up): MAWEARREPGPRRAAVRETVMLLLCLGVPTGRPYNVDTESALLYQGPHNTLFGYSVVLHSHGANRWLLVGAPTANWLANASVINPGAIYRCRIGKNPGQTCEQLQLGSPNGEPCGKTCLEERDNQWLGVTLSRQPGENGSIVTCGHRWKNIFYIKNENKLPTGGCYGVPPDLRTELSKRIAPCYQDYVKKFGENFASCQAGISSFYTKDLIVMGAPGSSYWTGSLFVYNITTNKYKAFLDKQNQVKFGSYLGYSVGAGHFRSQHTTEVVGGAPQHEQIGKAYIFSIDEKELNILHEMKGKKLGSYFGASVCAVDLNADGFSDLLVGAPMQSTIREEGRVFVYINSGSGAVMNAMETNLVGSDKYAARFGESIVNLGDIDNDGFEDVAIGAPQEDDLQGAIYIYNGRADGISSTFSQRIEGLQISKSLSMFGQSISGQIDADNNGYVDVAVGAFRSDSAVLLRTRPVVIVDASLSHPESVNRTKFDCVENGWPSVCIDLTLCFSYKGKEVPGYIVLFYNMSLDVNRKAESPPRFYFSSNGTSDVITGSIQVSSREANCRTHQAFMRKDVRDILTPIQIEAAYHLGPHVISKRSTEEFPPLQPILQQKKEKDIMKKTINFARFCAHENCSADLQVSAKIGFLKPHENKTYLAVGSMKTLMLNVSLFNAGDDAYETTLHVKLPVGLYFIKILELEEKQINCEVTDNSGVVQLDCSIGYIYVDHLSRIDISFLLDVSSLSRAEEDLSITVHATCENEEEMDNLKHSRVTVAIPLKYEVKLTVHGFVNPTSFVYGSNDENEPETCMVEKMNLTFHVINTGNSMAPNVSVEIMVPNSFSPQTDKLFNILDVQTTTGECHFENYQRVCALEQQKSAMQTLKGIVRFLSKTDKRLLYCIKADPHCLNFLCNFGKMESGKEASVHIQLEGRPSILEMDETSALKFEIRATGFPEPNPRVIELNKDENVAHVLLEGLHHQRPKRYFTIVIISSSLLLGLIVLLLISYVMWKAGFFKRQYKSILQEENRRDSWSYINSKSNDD
Chain of Beta-adrenergic receptor kinase 1 (Homo sapiens) (P25098 whole entry, looked up): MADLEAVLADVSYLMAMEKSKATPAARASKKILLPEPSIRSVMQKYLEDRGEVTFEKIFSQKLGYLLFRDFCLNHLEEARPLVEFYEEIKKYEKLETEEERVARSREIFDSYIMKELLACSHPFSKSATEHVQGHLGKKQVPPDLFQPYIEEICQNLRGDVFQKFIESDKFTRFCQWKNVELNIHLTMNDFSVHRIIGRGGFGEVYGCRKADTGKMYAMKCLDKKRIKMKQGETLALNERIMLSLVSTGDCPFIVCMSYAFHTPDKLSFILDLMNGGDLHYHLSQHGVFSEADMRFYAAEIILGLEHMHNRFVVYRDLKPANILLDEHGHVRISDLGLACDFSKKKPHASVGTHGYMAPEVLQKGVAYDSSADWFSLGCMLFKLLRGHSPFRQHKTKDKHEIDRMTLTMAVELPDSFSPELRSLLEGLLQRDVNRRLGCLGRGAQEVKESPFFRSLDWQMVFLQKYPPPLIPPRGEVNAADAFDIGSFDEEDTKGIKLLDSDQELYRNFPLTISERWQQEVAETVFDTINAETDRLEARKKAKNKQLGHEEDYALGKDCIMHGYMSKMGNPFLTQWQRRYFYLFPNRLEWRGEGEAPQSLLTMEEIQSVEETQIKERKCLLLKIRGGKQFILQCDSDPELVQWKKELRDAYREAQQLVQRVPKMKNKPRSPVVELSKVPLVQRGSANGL

| SMILES | percent of DMSO control GFP [1] | GFP response vs DMSO [2] | percent response of DMSO control [3] | GFP response vs DMSO [4] | GFP response, % of DMSO [5] | double positive events [6] [%] | vesicle binding response [6] | inhibition [7] | superoxide response (% of plate) [8] | aptamer binding inhibition [9] | response [10] | inhibition [11] | response [12] | binding (% of control) [13] | efflux inhibition (fraction of control) [14] | inhibition [15] | differentiation response [16] |
| --- | --- | --- | --- | --- | --- | --- | --- | --- | --- | --- | --- | --- | --- | --- | --- | --- | --- |
| COc1ccc2c(=O)c(-c3cnn(-c4ccccc4)c3)c(C)oc2c1 | 102% (inactive) | 101% (inactive) | 99.6% (inactive) | 115% (inactive) | 109% (inactive) | 58.6 | 153% (inactive) | -2.82% (inactive) | 91.1% (inactive) | 4% (inactive) | -30.2% (inactive) | 7% (inactive) | 1.88% (inactive) | 103% (inactive) | -0.13 (inactive) | -336% (inactive) | -0.06% (inactive) |
| COc1ccc(C(=O)Oc2ccc3c(C)cc(=O)oc3c2C(C)=O)cc1 | 104% (inactive) | 103% (inactive) | 108% (inactive) | 105% (inactive) | 106% (inactive) | 61.4 | 123% (inactive) | -5.11% (inactive) | 103% (inactive) | -1% (inactive) | 2.26% (inactive) | 5.55% (inactive) | -3.4% (inactive) | 107% (inactive) | 0.12 (inactive) | 14% (inactive) | -19.2% (inactive) |
| CC(=O)SC1CC2=CC(=O)CCC2(C)C2CCC3(C)C(CCC34CCC(=O)O4)C12 (stereo not given) | 103% (inactive) | 103% (inactive) | 107% (inactive) | 109% (inactive) | 107% (inactive) | 64.4 | 247% (inactive) | -3.57% (inactive) | 98.5% (inactive) | 5% (inactive) | -4.96% (inactive) | -8.52% (inactive) | 1.6% (inactive) | 100% (inactive) | -0.04 (inactive) | -3% (inactive) | 3.18% (inactive) |
| CCCNCC(O)COc1ccccc1C(=O)CCc1ccccc1 (stereo not given) | 101% (inactive) | 110% (inactive) | 89.6% (inactive) | 88.7% (inactive) | 92.9% (inactive) | 62.4 | 894% (inactive) | 21.3% (inactive) | 98.6% (inactive) | 3% (inactive) | -7.14% (inactive) | -4.07% (inactive) | 0.31% (inactive) | 100% (inactive) | 0.11 (inactive) | -1% (inactive) | -0.73% (inactive) |
| O=C(CN1CCN(Cc2ccccc2)CC1)N1CCCc2c1c(=O)oc1ccc(O)cc21 | 93.3% (inactive) | 127% (inactive) | 108% (inactive) | 77.6% (inactive) | 84.3% (inactive) | 53 | 202% (inactive) | -11% (inactive) | 107% (inactive) | -3% (inactive) | -14.1% (inactive) | 9.01% (inactive) | -1.88% (inactive) | 109% (inactive) | -0.31 (inactive) | 3% (inactive) | 8.19% (inactive) |
| Cc1cccc(C)c1NC(=O)C1CCCCN1C (stereo not given) | 102% (inactive) | 104% (inactive) | 97.8% (inactive) | 90.1% (inactive) | 97% (inactive) | 62.6 | 92.5% (inactive) | -4.6% (inactive) | 104% (inactive) | 5% (inactive) | 10.4% (inactive) | 15.4% (inactive) | 0.17% (inactive) | 98.2% (inactive) | -0.01 (inactive) | 1% (inactive) | -1.71% (inactive) |
| CSc1cccc(NC(=O)/C=C/c2ccccc2)c1 | 91.3% (inactive) | 90.5% (inactive) | 88.6% (inactive) | 83.1% (inactive) | 80.5% (inactive) | 62.5 | 219% (inactive) | 15.2% (inactive) | 114% (inactive) | 1% (inactive) | 1.66% (inactive) | 7.39% (inactive) | 1.17% (inactive) | 104% (inactive) | -0.38 (inactive) | 10% (inactive) | 9.01% (inactive) |
| CCC(C)n1ncn(-c2ccc(N3CCN(c4ccc(OCC5COC(Cn6cncn6)(c6ccc(Cl)cc6Cl)O5)cc4)CC3)cc2)c1=O (stereo not given) | 115% (inactive) | 110% (inactive) | 97.1% (inactive) | 133% (inactive) | 102% (inactive) | 58.2 | 22.8% (inactive) | 3.98% (inactive) | 53.9% (active) | 4% (inactive) | 8.75% (inactive) | -13.8% (inactive) | 1.4% (inactive) | 99.3% (inactive) | 0.55 (active) | 7% (inactive) | 6.49% (inactive) |
| CCOc1ccc2ccccc2c1CNc1nnnn1C | 102% (inactive) | 103% (inactive) | 107% (inactive) | 94% (inactive) | 96.2% (inactive) | 65.8 | 1400% (inactive) | 18.2% (inactive) | 91% (inactive) | 3% (inactive) | -8.39% (inactive) | -1.6% (inactive) | 1.46% (inactive) | 98.4% (inactive) | 0.05 (inactive) | 8% (inactive) | 13.9% (inactive) |
| Cc1cc(C)nc(NS(=O)(=O)c2ccc(N)cc2)n1 | 108% (inactive) | 98.3% (inactive) | 116% (inactive) | 90.1% (inactive) | 104% (inactive) | 65.7 | 216% (inactive) | -5.64% (inactive) | 95.6% (inactive) | 1% (inactive) | -4.61% (inactive) | -9.4% (inactive) | -1.72% (inactive) | 90.1% (inactive) | 0.11 (inactive) | -1% (inactive) | 6.11% (inactive) |
